High-throughput results (PubChem)
MITF primary: MITF inhibitors, primary screen, biochemical, AlphaScreen, human. AlphaScreen MITF homodimerization, bead proximity signal. AID 1259374, 2018. inhibition, % at 2.6 µM. 650,000 compounds, 0.91% hits; in the data active = inhibition above about 50%;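 note: 0% = vehicle wells with protein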
TEAD-YAP inh: TEAD-YAP interaction inhibition, primary screen, TEAD-YAP interaction inhibitor project, luminescence, HEK-TIYL cells. TEAD-Gal4/YAP UAS-luciferase luminescence. inhibition, % at 9.12 µM. 640,000 compounds, 1.4% hits; in the data active = inhibition above about 32%;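 note: 0% = median of test compound wells and 100% = reference inhibitor wells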
FBW7 act: FBW7 E3 ligase activators, primary screen, biochemical, AlphaScreen, human; F-box/WD repeat-containing protein 7 (Homo sapiens), Q969H0; AlphaScreen FBW7–phospho-cyclin E peptide binding, activator screen; normalized activity (activation), % at 26.1 µM; 650,000 compounds, 0.13% hits; AID 1259310, 2017; in the data active = normalized activity above about 1.9%;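 note: purified mutant Fbw7 with reduced substrate affinity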
GPR151 activ: activators of human GPR151, primary screen, cell-based, PathHunter beta-arrestin, luminescence | PathHunter beta-arrestin GPR151 cells | activation, % at 11.2 µM | 650,000 compounds, 1% hits | G-protein coupled receptor 151 (Homo sapiens), Q8TDV0; in the data active = activation above about 4.9%;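 note: 0% = median of compound wells and 100% = cells with positive control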
GPR151 confirm: GPR151 activators, triplicate retest, confirmation, cell-based, PathHunter beta-arrestin, luminescence; AID 1508609, 2020; GPR151 PathHunter beta-arrestin cells, 90 min; % of EA-reagent control over plate median; shares compounds with GPR151 activ; activation, % at 11.2 µM; 6,700 tested, under 10 active;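 active = mean percent activation across replicates above the confirmation screen cutoff of 4.91%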
GPR119 ag: GPR119 activators in beta-arrestin cells, counter-screen for GPR151 activator project, cell-based, PathHunter beta-arrestin, luminescence, triplicate; shares compounds with GPR151 activ; 90 min; 0 = compound-well median, 100 = enzyme-acceptor control; activation, % at 11.2 µM; 6,700 compounds, 0.3% hits;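 active = mean percent activation in the counterscreen above 29.09%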;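 note: counterscreen on off-target GPR119 to flag nonselective hits from the GPR151 activator screen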
Target sequence (Q8TDV5 whole entry, looked up): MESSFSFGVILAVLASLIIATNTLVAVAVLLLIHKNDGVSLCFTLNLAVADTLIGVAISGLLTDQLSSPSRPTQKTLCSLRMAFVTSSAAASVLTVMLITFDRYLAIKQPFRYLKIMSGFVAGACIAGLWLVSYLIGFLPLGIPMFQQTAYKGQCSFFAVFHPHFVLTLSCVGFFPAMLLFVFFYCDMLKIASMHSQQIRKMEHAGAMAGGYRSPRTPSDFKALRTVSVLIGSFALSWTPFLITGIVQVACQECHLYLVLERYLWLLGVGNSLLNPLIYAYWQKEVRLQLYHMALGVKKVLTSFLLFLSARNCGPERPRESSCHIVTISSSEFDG
* = called active by the depositor; ! = not confirmed by another sample. Only some compounds are listed: those with a hit (about 3.5% of all), similar ones and a draw of the others.

Cn1nc(C(=O)Nc2cccc(Cl)c2)c2c1-c1ccccc1S(=O)(=O)C2 was read as MITF primary -12.2, TEAD-YAP inh -4.0, FBW7 act 0.0 and GPR151 activ -3.7.
COc1cc(NS(=O)(=O)c2ccc(NC(=O)c3ccc(C(C)=O)cc3)cc2)ncn1 was read as MITF primary 12.7, TEAD-YAP inh -6.7, FBW7 act -0.1, GPR151 activ 5.7*, GPR151 confirm -0.5 and GPR119 ag -12.8.
For COC(=O)c1ccc(N2C(=O)C3C4C=CC(C(OC(C)=O)OC(C)=O)(O4)C3C2=O)cc1 (stereo not drawn) the results were MITF primary 13.4, TEAD-YAP inh 5.5, FBW7 act -0.1 and GPR151 activ -0.5.
Screening CC(C)c1ccc(N2C(=O)NC(=O)/C(=C/c3ccccc3O)C2=O)cc1 returned MITF primary 13.6, TEAD-YAP inh 10.1, FBW7 act 0.0, GPR151 activ 11.6*, GPR151 confirm 0.2 and GPR119 ag -0.5.
Screening O=c1[nH]c(SCc2cccc(F)c2)nc2c1sc(=S)n2-c1ccccc1 returned MITF primary -5.9, TEAD-YAP inh -5.7, FBW7 act 0.0 and GPR151 activ -1.4.
Screening CCOc1ccc(N2CCn3c2nnc(C(=O)NCc2ccc(Cl)cc2)c3=O)cc1 returned MITF primary 4.2, TEAD-YAP inh 0.4, FBW7 act 0.1, GPR151 activ 5.0*, GPR151 confirm 0.0 and GPR119 ag -10.7.
Screening CCOC(=O)c1cc(N2C(=O)C3C4C=CC(CC4)C3C2=O)ccc1Cl (stereo not drawn) returned MITF primary 4.1, TEAD-YAP inh 8.1, FBW7 act 0.3, GPR151 activ 10.3*, GPR151 confirm -0.2 and GPR119 ag 7.2.
`CC(C)CCn1c(=O)c2sccc2n2c(CCCC(=O)NC3CC3)nnc12` gave MITF primary 3.8, TEAD-YAP inh 5.6, FBW7 act -0.1, GPR151 activ 5.0*, GPR151 confirm 0.6 and GPR119 ag 0.6.
For CCc1ccccc1NC(=O)CN(Cc1ccccc1)S(=O)(=O)c1ccc(Br)cc1 the results were MITF primary 1.1, TEAD-YAP inh 1.4, FBW7 act 0.5, GPR151 activ 6.6*, GPR151 confirm 0.9 and GPR119 ag 6.6.
Screening COCCCNC(=O)Cc1ccc(F)cc1 returned MITF primary 0.1, TEAD-YAP inh 9.8, FBW7 act 0.1 and GPR151 activ -0.3.
`C=C(C)CN(CC)Cc1cc(Cl)ccc1O` gave MITF primary -6.0, TEAD-YAP inh 2.8, FBW7 act 0.2 and GPR151 activ 2.1.
COC(=O)CN(C)C1CCC(=O)N(Cc2ccc(F)c(F)c2)CC1 (stereo not drawn) was read as MITF primary 12.7, TEAD-YAP inh -3.3, FBW7 act 0.2 and GPR151 activ 1.5.
Screening Cc1nn2c(N)cc(-c3ccccc3)nc2c1-c1ccc(Cl)cc1 returned MITF primary -21.9, TEAD-YAP inh 2.1, FBW7 act 0.3 and GPR151 activ -0.9.
COc1cc(OC)nc(Oc2cccnc2/C=N/NC(=O)Nc2ccccc2OC)n1 was read as MITF primary 1.3, TEAD-YAP inh -4.3, FBW7 act -0.1 and GPR151 activ -1.7.
For CC1CCCCN1C(=O)CSc1nnc(-c2ccc3c(c2)OCO3)o1 (stereo not drawn) the results were MITF primary 2.9, TEAD-YAP inh -2.9, FBW7 act 0.1 and GPR151 activ 3.1.
Screening Cc1ccccc1NC(=O)C1CCC(C)(C(=O)O)C1(C)C (stereo not drawn) returned MITF primary 1.7, TEAD-YAP inh -3.5, FBW7 act 0.0, GPR151 activ 5.1*, GPR151 confirm -1.2 and GPR119 ag -9.6.
`CCC(C(=O)OC)n1cnc2scc(-c3cccc([N+](=O)[O-])c3)c2c1=O` (stereo not drawn) gave MITF primary 0.9, TEAD-YAP inh -11.3, FBW7 act -0.1, GPR151 activ 15.3*, GPR151 confirm 1.3 and GPR119 ag 7.7.
